Rows were chosen to be rich in hits. Some 1.3% of all compounds tested hit in one or more screens of this group.
FH mod: Identification of activators of human fumarate hydratase by quantitative high-throughput screening | FH coupled MDH/diaphorase resazurin fluorescence, 15 min | Fumarate hydratase, mitochondrial (Homo sapiens), P07954 | hit rate 0.22% among 54,000 | Potency, µM (doses to about 79.9 µM), inactives show top-dose activity change, negative = inhibition, hits mostly inhibitors | AID 1347055, 2019; note: % is set by controls: 0 for no effect and ±100 for the full control effect; the screen sought activators but most active calls are inhibition curves; nearly all actives have a fitted effect of over 45% in size
Target sequence (P07954 whole entry, looked up): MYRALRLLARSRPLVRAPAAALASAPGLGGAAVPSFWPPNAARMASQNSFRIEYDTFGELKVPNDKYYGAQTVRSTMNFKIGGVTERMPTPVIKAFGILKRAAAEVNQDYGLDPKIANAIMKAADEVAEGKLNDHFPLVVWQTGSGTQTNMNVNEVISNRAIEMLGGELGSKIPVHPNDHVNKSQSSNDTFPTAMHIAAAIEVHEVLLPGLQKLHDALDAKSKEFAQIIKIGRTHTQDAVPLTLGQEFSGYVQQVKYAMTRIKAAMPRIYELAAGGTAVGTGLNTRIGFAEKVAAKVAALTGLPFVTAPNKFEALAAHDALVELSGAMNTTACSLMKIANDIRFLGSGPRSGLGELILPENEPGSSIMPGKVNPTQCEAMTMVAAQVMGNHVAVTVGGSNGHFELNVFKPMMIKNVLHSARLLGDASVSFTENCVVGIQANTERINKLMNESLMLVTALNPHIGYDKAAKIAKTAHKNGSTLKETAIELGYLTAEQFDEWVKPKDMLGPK
HTT promoter inh: Primary qHTS for Identification of Small Molecule Inhibitors of Huntingtin Promoter Activity | hit rate 0.93% among 48,000 | Potency, µM (highest dose often 57.5 µM), without a hit: at the top dose activity change, negative = inhibition, usual class: inhibitors | HEK293 HTT promoter firefly luciferase reporter, 24 h | AID 1508623, 2021; note: nearly all actives have a fitted effect of over 50% in size
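Firefly luciferase signal from promoter-reporter HEK293 cells was scaled between vehicle (0%) and zero RLU (-100%). Compounds were tested at final concentrations of up to 57.5 uM over 24 h at 37 degrees C. PTC124 at 50 uM final served as control inhibitor.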
HTT-AS promoter: Primary qHTS for Identification of Small Molecule Activators of Huntingtin-Antisense Promoter Activity. hit rate 0.24% among 48,000. Potency, µM (top dose mostly 57.5 µM), for inactives: top-dose activity change, positive = activation, usual class: activators. HEK293 HTT-AS promoter firefly luciferase reporter, 24 h; response scale: percent change from vehicle, -100% = no light; note: nearly all actives have a fitted effect of over 55% in size
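HEK293 luciferase promoter-reporter cells (2,500/well) plated 24 h, then compounds added at up to 57.5 uM final for 24 h at 37 °C. Firefly luminescence by Dual-Glo, normalized to vehicle (0%) and zero RLU (-100%).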
* = called active by the depositor; ? = inconclusive; . = not tested or not shown; [ ] = dose if it differs, or a comment. Calls come from the whole dose curve; as a rule, active = well fitted curve in the direction sought with a large enough effect; inconclusive = small, poorly fitted or top-dose-only effect, or another doubt; inactive = no such curve, though single readings can be large; an effect the other way counts as inactive or inconclusive. Potency is the fitted concentration of half-maximal effect.

SMILES	FH mod	HTT promoter inh	HTT-AS promoter
COc1cccc(CN(C(=O)c2oc3cc(C)ccc3c2C)C2CCS(=O)(=O)C2)c1 (stereo unspecified)	32µM*	-10%	-13%
COC(=O)c1ccc(NC(=O)CC2Nc3cc(C)c(C)cc3NC2=O)cc1 (stereo unspecified)	8%	25µM*	-76%
Nc1nc(O)c(C2=C3C(=Nc4ccccc43)C(=O)NCC2)[nH]1	-1%	.	.
Cn1c(=O)c(=O)n(C)c2cc(S(=O)(=O)N3CCCC3C(=O)Nc3ccc(F)cc3)ccc21 (stereo unspecified)	2%	-11%	-4%
Cc1nn(C)c2c1C(c1ccc(C(F)(F)F)cc1)C(C#N)=C(N)O2 (stereo unspecified)	6%	.	.
O=Cc1ccc(O)c(O)c1O	15µM*	-8%	-2%
Cc1cc(C(=O)Nc2cccc(C(=O)Nc3cccc(C(F)(F)F)c3)c2)on1	5%	.	.
COc1ccccc1CNC(=O)CCc1c(C)nc2cc(-c3ccc(Cl)cc3)nn2c1C	-10%	4µM*	-69%
Cc1ccc(Cn2c(SCc3ccc(C(=O)N4CCCCC4)cc3)nc3ccncc32)cc1	0%	13µM*	-60%
COc1ccc(-c2noc(N3CCC(C(=O)N4CCN(c5ccccc5OC)CC4)CC3)n2)cc1	-14%	13µM*	-58%
O=C(CN(c1cccc(C(F)(F)F)c1)S(=O)(=O)c1ccccc1)Nc1cccc(Cl)c1	?	28µM*	-40%
COc1ccc(C(Nc2ccccn2)c2ccc3ccc(C)nc3c2O)cc1C (stereo unspecified)	12%	?	-31%
CCCN1CCC=C(c2cc(-c3ccc(C)cc3)no2)C1	-5%	.	.
COc1ccc(-c2noc(N3CCC(C(=O)N4CCN(c5cccc(OC)c5)CC4)CC3)n2)cc1	-17%	2.2µM*	-84%
O=C(NCc1cccc(O)c1)Nc1nc(-c2ccncc2)cs1	5%	.	.
CCC(C(C)O)n1ncn(-c2ccc(N3CCN(c4ccc(OCC5COC(Cn6cncn6)(c6ccc(F)cc6F)C5)cc4)CC3)cc2)c1=O (stereo unspecified)	-7%	.	.
COC(=O)[C@H](O)[C@H]1C(C)(C)[C@H](OC(=O)C(C)C)[C@@]2(O)C(=O)[C@]1(C)C1CC[C@]3(C)C(CC(=O)O[C@H]3c3ccoc3)[C@]13O[C@@H]32 (stereo partly specified)	-1%[20.6 µM]	.	.
CC(C)Cc1ccc(S(=O)(=O)N2CCC(c3ccncc3)CC2)cc1	-8%	16µM*	-80%
O=C(Nc1nc2c(F)cccc2s1)c1ccc(S(=O)(=O)N2CCCc3ccccc32)cc1	4%	1%	-9%
CC1Cc2cc(S(=O)(=O)NCc3ccccc3Cl)ccc2N1C(=O)C1CCC1 (stereo unspecified)	-14%	28µM*	-80%
COc1cc(CN(C(=O)c2cc3ccccc3oc2=O)C2CCS(=O)(=O)C2)cc(OC)c1OC (stereo unspecified)	21%	7%	?
CCCC(CCC)C(=O)NCc1ccc2c(cnn2-c2ccccc2OC)c1	0%	.	.
CC(=O)Nc1ccc(S(=O)(=O)N2CCC(c3ccncc3)CC2)cc1	-22%	-13%	9%
NC(=O)C1=CC2C3C=CC2C(OC3=O)O1 (stereo unspecified)	3%	.	.
Cc1ccc(S(=O)(=O)CCC(=O)N2CCN(c3nc4c(C)c(Cl)ccc4s3)CC2)cc1	-7%	-25%	-15%
SMILES	FH mod	HTT promoter inh	HTT-AS promoter
Cc1ccc(CNCc2cccn2-c2nnc(N3CCCC3)s2)cc1	1%	-34%	5%
Cn1c(SCc2ccc(F)cc2)nc2ccc(C(=O)NCc3ccc(Cl)cc3)cc21	-14%	?	-45%
COc1ccc(C2CC(=O)N(Cc3ccc(F)cc3)c3ccccc3S2)cc1OC (stereo unspecified)	?	-8%	-15%
COc1cc(CNC(=O)c2cc3n(n2)CCCN(Cc2ccc(C)cc2)C3=O)cc(OC)c1OC	-1%	?	-16%
CCOC(=O)N1CCC(CN(Cc2ccc(Cl)cc2)Cc2ccc([N+](=O)[O-])s2)C1 (stereo unspecified)	-5%	.	.
Cn1c(SCc2ccc(F)cc2)nc2ccc(C(=O)NCc3ccc(F)cc3)cc21	-12%	25µM*	-62%

Source: PubChem
